Compounds with a hit are over-represented: about 3% of the library has one in this group of screens.
TWEAK-Fn14 inh: blocks TWEAK-Fn14 interaction in a reporter cell assay. AID 1159606. actives 2% (n = 360,000). TWEAK-stimulated Fn14 reporter cells, luciferase luminescence, 8 h. inhibition, % at 10 µM; in the data active = inhibition above about 50%
LGR2 inh: Drosophila LGR2 receptor signaling inhibition; HEK293 LGR2, CRE-luciferase, bursicon-stimulated, 4 h; inhibition, % at 9.99 µM; actives 0.35% (n = 380,000);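 active = drop in luminescence signal, shown as inhibition above about 50% in the replicate tests, limit read from the data, passing the limit was not always enough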;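 also: agonist challenge used bursicon conditioned medium at about half maximal strength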
EBV LMP1 NFkB: Epstein-Barr LMP1 NF-kappaB reporter inhibition | actives 0.69% (n = 350,000) | inhibition, % at 12.5 µM | LMP1-induced NF-kappaB luciferase reporter cells, luminescence; in the data active = inhibition above about 41%
MITF TRPM1 HTS: increases MITF-driven TRPM1 promoter luciferase signal; SK-MEL-5 TRPM1-promoter luciferase, 24 h; % of positive control, neutral wells = 0; activation, % at 12.5 µM; actives 0.75% (n = 300,000); AID 588334;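 active = mean activation of at least 80% with every replicate also reaching 80%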
TROY NFkB inh: TROY signaling inhibition. Q293 LMP1-TROYcd NF-kB luciferase reporter, 4 h. inhibition, % at 10 µM. actives 0.98% (n = 360,000);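 active = compounds whose plate-normalised and pattern-corrected inhibition of the luciferase reporter signal at the single screening dose is 50% or more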
MITF TRPM1 inh: inhibitors of MITF-driven TRPM1 promoter in melanoma cells | actives 0.83% (n = 330,000) | inhibition, % at 12.5 µM | SK-MEL-5 TRPM1 promoter luciferase, 24 h;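 active = mean inhibition across replicates of 60% or more, whatever share of single replicates reaches that level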
A number is an active result.

Results for CN(C)CCCNC(=O)C[C@H]1C=C[C@H](NC(=O)Cc2cccnc2)[C@H](CO)O1 ?
LGR2 inh: inactive

What do the screens show for `C[C@@H]1CCCCO[C@H](CN(C)C(=O)Nc2ccccc2)[C@H](C)CN([C@@H](C)CO)C(=O)c2cc(NS(C)(=O)=O)ccc2O1`?
LGR2 inh: inactive

How did Cc1nccn1CC(O)Cn1c2ccccc2c2ccccc21 (centres undefined) do in these assays?
TWEAK-Fn14 inh: 84; EBV LMP1 NFkB: inactive; MITF TRPM1 HTS: inactive; MITF TRPM1 inh: inactive

What do the screens show for `C/C=C/c1ccc([C@@H]2[C@@H](CO)N(C(=O)c3cnccn3)C23CN(C(C)=O)C3)cc1`?
LGR2 inh: inactive

How did CCOC(=O)C1(CCOc2ccccc2)CCN(Cc2cccc(F)c2)CC1 do in these assays?
TWEAK-Fn14 inh: inactive; EBV LMP1 NFkB: inactive; MITF TRPM1 HTS: inactive; TROY NFkB inh: inactive; MITF TRPM1 inh: inactive

What do the screens show for `O=C(Nc1ccccc1C(=O)O)c1ccccc1`?
TWEAK-Fn14 inh: inactive; EBV LMP1 NFkB: inactive; MITF TRPM1 HTS: inactive; TROY NFkB inh: inactive; MITF TRPM1 inh: inactive

Results for C[C@H]1CN([C@@H](C)CO)C(=O)CCCn2cc(nn2)CO[C@H]1CN(C)Cc1ccncc1 ?
LGR2 inh: inactive

Results for COc1ccc(C(=O)Nn2c(SCC(=O)N3CCC(C)CC3)nc3ccccc3c2=O)cc1 ?
TWEAK-Fn14 inh: 97; EBV LMP1 NFkB: 70; MITF TRPM1 HTS: inactive; TROY NFkB inh: 81; MITF TRPM1 inh: inactive

Results for C=CCc1ccc(OCCn2nnc3ccccc32)c(OC)c1 ?
TWEAK-Fn14 inh: inactive; LGR2 inh: inactive; EBV LMP1 NFkB: inactive; TROY NFkB inh: inactive; MITF TRPM1 inh: inactive

Results for Cc1cc(Br)cn2c(Cc3ccsc3)c(-c3ccco3)nc12 ?
TWEAK-Fn14 inh: 51; LGR2 inh: inactive; TROY NFkB inh: inactive

What do the screens show for `Cc1cc(N2CCN(c3ccc([N+](=O)[O-])c4cccnc34)CC2)c2ccccc2n1`?
TWEAK-Fn14 inh: inactive; EBV LMP1 NFkB: inactive; MITF TRPM1 HTS: inactive; TROY NFkB inh: inactive; MITF TRPM1 inh: 76

What do the screens show for `Cc1nn(C)cc1C(=O)Nc1cc(Oc2ccc(Cl)cc2)cc([N+](=O)[O-])c1`?
TWEAK-Fn14 inh: inactive; LGR2 inh: inactive; EBV LMP1 NFkB: inactive; MITF TRPM1 HTS: inactive; TROY NFkB inh: inactive; MITF TRPM1 inh: inactive

What do the screens show for `CCN1CCN(C2=C(NS(=O)(=O)c3ccccc3)C(=O)c3ccccc3C2=O)CC1`?
TWEAK-Fn14 inh: inactive; LGR2 inh: inactive; MITF TRPM1 HTS: inactive; TROY NFkB inh: inactive; MITF TRPM1 inh: 67

Results for COc1ccc2c3c(n(C)c2c1)[C@@H](CO)N(Cc1cc(F)ccc1F)CC31CCN(C(=O)C2CC2)CC1 ?
LGR2 inh: inactive

What do the screens show for `Cn1cnc([N+](=O)[O-])c1S(=O)(=O)Oc1cccc2ccccc12`?
TWEAK-Fn14 inh: 67; LGR2 inh: inactive; EBV LMP1 NFkB: inactive; MITF TRPM1 HTS: inactive; TROY NFkB inh: 74; MITF TRPM1 inh: 93

What do the screens show for `COc1ccc(CN2C3CCCC2CC(NC(=O)Nc2ccccc2)C3)cc1` (centres undefined)?
TWEAK-Fn14 inh: inactive; EBV LMP1 NFkB: inactive; MITF TRPM1 HTS: inactive; TROY NFkB inh: inactive; MITF TRPM1 inh: inactive

What do the screens show for `c1cnc2c(-c3cccc4nccn34)cccc2c1`?
TWEAK-Fn14 inh: inactive; LGR2 inh: inactive; TROY NFkB inh: inactive

What do the screens show for `COCCNC(=O)c1cccc(Nc2nc(-c3ccccc3)c3cc(Cl)ccc3n2)c1`?
TWEAK-Fn14 inh: 63; LGR2 inh: inactive; EBV LMP1 NFkB: inactive; MITF TRPM1 HTS: inactive; TROY NFkB inh: inactive; MITF TRPM1 inh: inactive

How did COc1ccc(OCc2cccc(C(=O)NN)c2)cc1 do in these assays?
TWEAK-Fn14 inh: inactive; LGR2 inh: inactive; EBV LMP1 NFkB: 62; MITF TRPM1 HTS: inactive; TROY NFkB inh: inactive; MITF TRPM1 inh: inactive

What do the screens show for `C[C@@H]1CCCCO[C@@H](CN(C)CC2CCCCC2)[C@@H](C)CN([C@@H](C)CO)C(=O)c2cc(NC(=O)CCC(F)(F)F)ccc2O1`?
LGR2 inh: inactive

Results for Cc1nc(N/N=C/c2ccccn2)sc1C ?
LGR2 inh: 102

Results for COC(=O)c1cn[nH]c1NC(=S)Nc1ccccc1C ?
TWEAK-Fn14 inh: inactive; EBV LMP1 NFkB: inactive; MITF TRPM1 HTS: inconclusive; TROY NFkB inh: inactive; MITF TRPM1 inh: inactive

How did O=C(N/N=C/c1cc(Cl)cc(Cl)c1O)c1ccncc1 do in these assays?
TWEAK-Fn14 inh: inactive; LGR2 inh: inactive; EBV LMP1 NFkB: inactive; MITF TRPM1 HTS: inactive; TROY NFkB inh: inactive; MITF TRPM1 inh: 64

Results for COc1cccc(OCc2cc(C(=O)NCc3ccccn3)no2)c1 ?
TWEAK-Fn14 inh: inactive; LGR2 inh: inactive; EBV LMP1 NFkB: inactive; MITF TRPM1 HTS: 110; TROY NFkB inh: inactive; MITF TRPM1 inh: inactive

How did FC(F)(F)c1cc(-c2ccccc2)nc(N2CCCCCC2)n1 do in these assays?
TWEAK-Fn14 inh: inactive; EBV LMP1 NFkB: inactive; TROY NFkB inh: inactive; MITF TRPM1 inh: inactive

Results for CCOc1ccc(/C=C2\CCC(C3CCCC3)C2=O)cc1 (centres undefined) ?
TWEAK-Fn14 inh: inactive; LGR2 inh: inactive; EBV LMP1 NFkB: inactive; MITF TRPM1 HTS: 122.8; TROY NFkB inh: inactive; MITF TRPM1 inh: inactive

How did O=C(NC1CCCC1)c1sc(=S)n2c1[nH]c(=O)c1ccccc12 do in these assays?
TWEAK-Fn14 inh: inactive; EBV LMP1 NFkB: inactive; TROY NFkB inh: 72; MITF TRPM1 inh: inactive

What do the screens show for `O=C(Nc1nc2c(s1)CCCC2)Oc1ccccc1`?
TWEAK-Fn14 inh: inactive; EBV LMP1 NFkB: inactive; MITF TRPM1 HTS: inactive; TROY NFkB inh: inactive; MITF TRPM1 inh: inactive

How did COC(=O)c1ccc(NCc2c(O)ccc(O)c2Br)cc1Cl do in these assays?
TWEAK-Fn14 inh: 79.6; LGR2 inh: inactive; EBV LMP1 NFkB: inactive; MITF TRPM1 HTS: inactive; TROY NFkB inh: inactive; MITF TRPM1 inh: inactive

Results for COc1cccc(C(=O)Nc2ccc3c(c2)C(=O)N(C)[C@@H]2CC[C@H](CC(=O)NCc4ccccc4F)O[C@H]2CO3)c1 ?
LGR2 inh: inactive

What do the screens show for `Cc1ccc(NC(=O)O/N=C/c2c(C)nn(C(C)(C)C)c2C)cc1Cl`?
TWEAK-Fn14 inh: 103; LGR2 inh: 99; EBV LMP1 NFkB: 75; TROY NFkB inh: 82; MITF TRPM1 inh: 83

What do the screens show for `N#Cc1c(-c2cccs2)nc(SCc2ccc(Cl)cc2)[nH]c1=O`?
TWEAK-Fn14 inh: inactive; LGR2 inh: inactive; EBV LMP1 NFkB: inactive; MITF TRPM1 HTS: inactive; TROY NFkB inh: 74; MITF TRPM1 inh: inactive

Compound activity from PubChem BioAssay.
